Consider 66 molecules from PubChem BioAssay AID1117319 (Southern Research Institute, 2015).

As usually defined, the inhibition is the drop in the measured response relative to a control, in per cent.

The structures appear in SMILES notation. Screen size: about 260,000 compounds; about 1,500 (0.58%) were called active. Another 5% or so got no clear call; they are omitted.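 How the source made its calls: active means inhibition above a set limit at one or more doses, reproduced on every date tested; inconclusive means results disagree between test dates, or hit never tested in dose response; inactive means the rest.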 These entries were drawn from the full list. Potency and affinity values are given separately.

In this test the target is Virion infectivity factor (Human immunodeficiency virus type 1 group M subtype B (isolate BH10)) + Virion infectivity factor (Human immunodeficiency virus type 1 group M subtype B (isolate BRU/LAI)) + Virion infectivity factor (Human immunodeficiency virus type 1 group M subtype B (isolate PCV12)) + Virion infectivity factor (Human immunodeficiency virus type 1 group M subtype B (isolate HXB2)) + DNA dC->dU-editing enzyme APOBEC-3G (Homo sapiens) (UniProt P69720+P69721+P69722+P69723+Q9HC16). Briefly: HIV-1 Vif–A3G interaction blockers – biochemical, TR-FRET, GST-Vif 1-94, biotin-A3G peptide, dose response retest, primary screen (AID 1117319).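 Further: Vif residues 1-94 fused to GST binding biotinylated APOBEC3G peptide 110-148; 0% = full assay without inhibitor and 100% = GST in place of GST-Vif.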 Particulars: TR-FRET GST-Vif / biotin-A3G peptide binding; active compounds read high.
As to `COc1cccc(-n2nc(C(N)=O)c(O)cc2=O)c1`, the inhibition is -7.89% (inactive).

Turning to `CC(=O)NNc1ncnc2ccccc12`, the inhibition was 16% (inactive).

`O=C(O)CCC(=O)NNc1ncnc2ccccc12`: the inhibition was -0.06% (inactive).

In the case of `Cc1cc(N/N=C/c2ccncc2)nc2ccccc12`, the inhibition is 8.69% (inactive).

As for `COC(=O)CC1SC(=O)NC1=Nc1ccc(C)cc1` (stereo unspecified), the inhibition was 19.1% (inactive).

Regarding `CCCCn1c(N)c(N(CCOC)C(=O)c2ccc(OCc3c(C)noc3C)cc2)c(=O)[nH]c1=O`, the inhibition was 5.41% (inactive).

Take `O=C(CSc1ncnc2sccc12)Nc1ccccc1`: the inhibition was -6.5% (inactive).

For `O=C(CSc1ncnc2sccc12)Nc1ccccc1F`, the inhibition was -5.44% (inactive).

On to `Cc1ccc2c(c1)C(c1ccccc1)CC(=O)O2` (stereo unspecified), for which the inhibition was -9.94% (inactive).

`Nn1c(SCC(=O)Nc2ccc3c(c2)OCO3)nnc1C(F)(F)F`: the inhibition is 1.55% (inactive).

In the case of `Cn1c(SCCC#N)nnc1-c1ccc(F)cc1`, the inhibition is 11.1% (inactive).

On to `O=C(O)CSc1nnc(-c2ccncc2)n1C1CCCCC1`, for which the inhibition is -0.35% (inactive).

Turning to `C/C(=C\C(=O)c1ccc(C)cc1)Nc1ccc(N2CCOCC2)cc1`, the inhibition is 11.1% (inactive).

Consider `COc1ccc2nc(C)cc(Nc3ccccc3OC)c2c1`, for which the inhibition was -8.19% (inactive).

Take `Cc1cccc(S(=O)(=O)c2c(C)cc(C)nc2Cl)c1`: the inhibition was -4.17% (inactive).

As for `COc1ccc(CN2CCN(c3nc4ccccc4s3)CC2)cc1`, the inhibition was -11.5% (inactive).

On to `Cc1ccc(CN(Cc2ccccc2)C(=S)Nc2ccccc2C)o1`, for which the inhibition is 13.2% (inactive).

On to `CN(C)/C=C1/Sc2ccccc2C1=O`, for which the inhibition is -7.14% (inactive).

In the case of `CC(=O)N(C)/C=C1\Sc2ccccc2C1=O`, the inhibition was 1.33% (inactive).

In the case of `CCOC(=O)C(CC(=O)O)N1CCCCC1` (stereo unspecified), the inhibition is -2.07% (inactive).

For the molecule `Cc1ccc(C(=O)Nc2ccc(CC(=O)O)cc2)o1`, the inhibition is 1.07% (inactive).

Take `Cc1ccc(C(=O)Nc2ccc(F)cc2)o1`: the inhibition was -0.54% (inactive).

`CCOC(=O)c1ccc(N/C=C/C(=O)C(C)(C)C)cc1`: the inhibition was 5.83% (inactive).

For the molecule `COc1ccc(N/C=C/C(=O)C(C)(C)C)cc1`, the inhibition is -3.89% (inactive).

In the case of `CCN(CC(=O)Nc1c(F)cccc1F)C(=O)C1CC(=O)N(CCc2ccccc2)C1` (stereo unspecified), the inhibition is 5.22% (inactive).

As to `CN(CCC#N)C(=O)CC1(Cc2ccccc2)CCOC(C)(C)C1` (stereo unspecified), the inhibition is -1.26% (inactive).

Turning to `Cc1cccc(Nc2c([N+](=O)[O-])ccc3nonc23)c1C`, the inhibition is -5.88% (inactive).

With `Cc1cc(C)cc(NC2=NCC(=O)N2Cc2ccccc2)c1`, the inhibition is 2.08% (inactive).

Take `CCOCCCNC(=O)Cn1cnc2c(cnn2-c2ccc(F)cc2)c1=O`: the inhibition is -2.53% (inactive).

`Cc1ccccc1N(C=O)c1ccccc1C`: the inhibition was -8.26% (inactive).

For the molecule `COc1cccc(OCCNS(=O)(=O)c2cccc([N+](=O)[O-])c2)c1`, the inhibition was -4.86% (inactive).

In the case of `Oc1c(Cl)cc(CN2CCCCC2)c2cccnc12`, the inhibition was 10.4% (inactive).

On to `O=[N+]([O-])c1cc(Cl)c2cccnc2c1O`, for which the inhibition was -6.11% (inactive).

For `Oc1c(CN2CCOCC2)cc(COCc2ccccc2)c2cccnc12`, the inhibition was 29.4% (inactive).

As for `CCOc1cccc(CN2CCN(c3cccc(C(F)(F)F)c3)CC2)c1O`, the inhibition was 28.2% (inactive).

For the molecule `O=[N+]([O-])c1ccc(O)c2cccnc12`, the inhibition was -6.29% (inactive).

As for `Cc1ccc([N+](=O)[O-])c2cccnc12`, the inhibition is 1.02% (inactive).

In the case of `O=[N+]([O-])c1cc(F)c2cccnc2c1O`, the inhibition is 18.9% (inactive).

In the case of `O=[N+]([O-])c1cc(CN2CCN(c3ccccc3)CC2)c(O)c2ncccc12`, the inhibition is 12.7% (inactive).

For the molecule `CCOC(=O)c1cc(-c2cccs2)[nH]n1`, the inhibition was 3.68% (inactive).

As for `O=C1C(c2ccccc2)c2ccccc2N1Cc1ccccc1` (stereo unspecified), the inhibition is -2.08% (inactive).

`CCOc1ccc(OCCn2ccnc2)cc1`: the inhibition was -0.21% (inactive).

For the molecule `Cc1nc2ccc(NS(=O)(=O)c3cccc([N+](=O)[O-])c3)cc2s1`, the inhibition was -2.07% (inactive).

Take `O=C(Nc1ccc2nc(-c3cccs3)c(-c3cccs3)nc2c1)NC1CC1`: the inhibition was -3.31% (inactive).

As to `OCCCNC(=S)Nc1ccc2nc(-c3ccccn3)c(-c3ccccn3)nc2c1`, the inhibition was 16.7% (inactive).

As for `O=C(NCCO)Nc1ccc2nsnc2c1`, the inhibition was 13.2% (inactive).

Regarding `O=C(Nc1ccc2nsnc2c1)NC1CCCCC1`, the inhibition was -12.3% (inactive).

Turning to `O=C(Nc1ccc(N2CCOCC2)cc1)Nc1ccc2nc(-c3ccco3)c(-c3ccco3)nc2c1`, the inhibition is 16% (inactive).

With `COCCNC(=O)Nc1ccc2nc(-c3cccs3)c(-c3cccs3)nc2c1`, the inhibition is 13.9% (inactive).

Turning to `Cc1nc2ccc(NC(=O)NCCCO)cc2s1`, the inhibition is -2.1% (inactive).

For `COCCNC(=O)Nc1ccc2nc(C)sc2c1`, the inhibition was 3.2% (inactive).

In the case of `COc1cc2[nH]c(=O)c(C(=O)NCc3ccc(C)cc3)c(O)c2cc1OC`, the inhibition is -8.1% (inactive).

As for `O=C1NC[C@H](c2ccccc2)N(CCc2cc(C(F)(F)F)cc(C(F)(F)F)c2)C1=O`, the inhibition was -3.13% (inactive).

As to `COC(=O)c1sc2nc(C)c([N+](=O)[O-])c(C)c2c1N`, the inhibition was 6.2% (inactive).

Consider `CC(C)c1nnc(NC(=O)CC(=O)Nc2ccccc2C(=O)O)s1`, for which the inhibition was 15.4% (inactive).

`CCOC(=O)c1c(NC(=O)COC(=O)CCOc2ccc(OCC)cc2)sc(C(=O)N(C)C)c1C`: the inhibition is -2.2% (inactive).

For the molecule `Cc1nc(CC(=O)Nc2nccs2)cs1`, the inhibition is -1.06% (inactive).

Consider `COC(=O)C1=C(C(=O)OC)[C@@H]2Nc3ccccc3[C@@]23C[C@@H](C(=O)OC)N=C3N1`, for which the inhibition was 0.57% (inactive).

As for `CN(CC(=O)Nc1ccccc1N1CCOCC1)S(=O)(=O)c1ccc(F)cc1`, the inhibition was 4.33% (inactive).

As for `O=C(c1ccc(Cl)cc1)c1cnc(-c2ccc(Cl)cc2)s1`, the inhibition is -4.73% (inactive).

For the molecule `O=C(CCCCl)Nc1c2c(nn1-c1ccccc1)CSC2`, the inhibition was -3.73% (inactive).

For `Cc1cc2nc(C3CCN(Cc4nnnn4Cc4cccs4)CC3)[nH]c2cc1C`, the inhibition is 1.05% (inactive).

Turning to `COC(=O)C1CC(c2ccccc2)N(c2ccccc2)O1` (stereo unspecified), the inhibition was -1.63% (inactive).

Regarding `CS(=O)(=O)N1CCCC(C(=O)NCCN2CCC(Cc3ccccc3)CC2)C1` (stereo unspecified), the inhibition was -4.71% (inactive).

As for `CS(=O)(=O)N1CCCC(C(=O)NCCCN2CCN(Cc3ccccc3)CC2)C1` (stereo unspecified), the inhibition was 8.72% (inactive).

For `COc1ccccc1/C=C/C(=O)OCC(=O)Nc1ccccc1Sc1ccccc1`, the inhibition was -5.26% (inactive).
